Screening data: PubChem, several laboratories
EBV LMP1 NFkB: EBV LMP1-driven NF-kappaB luciferase reporter inhibitors, primary screen, cell-based, luminescence, single point. LMP1-induced NF-kappaB luciferase reporter cells. inhibition, % at 12.5 µM. 350,000 tested, 0.69% active. AID 504558, 2011; in the data active = inhibition above about 41%; inconclusive = no clear call, values can overlap the other calls;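 note: 0% = neutral control wells and 100% = reference inhibitor control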
HIF-2a inh: HIF-2a reporter inhibitors, primary screen, luminescence, 786-0 RCC cells | 360,000 tested, 0.72% active | 786-0 RCC cells HIF-2a reporter, luciferase luminescence, overnight | AID 624352, 2012 | inhibition, % at 18.8 µM;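 active = inhibition of the luminescence signal of 40% or more relative to plate controls, in a single-dose primary screen at 18.75 µM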
CF NFkB inh: inhibitors of PAF-induced NF-kB signaling, primary screen, cell-based, GFP fluorescence, uHTS. KKLEB NF-kB-GFP reporter, GFP fluorescence overnight. inhibition, % at 5 µM. 360,000 tested, 0.86% active. AID 588850, 2011;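 active = at least 50% inhibition at 5 µM, scaled per plate between neutral and stimulator controls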;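 note: PAF is a Pseudomonas aeruginosa culture filtrate used as stimulus; plate controls were PAF-stimulated DMSO wells for no effect and unstimulated DMSO wells for full effect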
MITF TRPM1 inh: inhibitors of MITF-dependent TRPM1 promoter reporter, primary screen, cell-based, SK-MEL-5, single point, luciferase | inhibition, % at 12.5 µM | 330,000 tested, 0.83% active | SK-MEL-5 TRPM1 promoter luciferase, 24 h | AID 488899, 2010;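 active = mean inhibition across replicates of 60% or more, whatever share of single replicates reaches that level; inconclusive = some that reach 60%, reason not given; inactive = mean inhibition across replicates below 60%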
Peg3 prom inh-1: Peg3 promoter-driven luciferase inhibitors, primary screen, cell-based, HeLa, luciferase luminescence; 360,000 tested, 1.7% active; HeLa PEG-Prom luciferase reporter, overnight; inhibition, % at 20 µM; AID 588405, 2011;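 active = inhibition of at least 50% at 20 µM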
KKLEB cytotox: cytotoxicity in KKLEB CF airway cells, primary screen, cytotoxicity control for CF NF-kB inhibitor project, cell-based, uHTS, fluorescence assay plates. KKLEB CF airway cells viability, ATPlite luminescence, overnight; stronger effect = lower value; cells stimulated with P. aeruginosa culture filtrate. activity change (cytotoxicity), % at 5 µM. 360,000 tested, 0.36% active. AID 602141, 2011;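 active = corrected activity change at or below -50% at 5 µM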
Peg3 prom inh-2: Peg3 promoter reporter inhibitors, retest, confirmation, cell-based, HeLa, luciferase reporter, single concentration; shares compounds with Peg3 prom inh-1; HeLa PEG-Prom luciferase reporter, luminescence, overnight; AID 602417, 2012; inhibition, % at 20 µM; 1,300 tested, 84% active;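 active = at 20 µM dose, 40% or more inhibition averaged across four replicates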
* marks the source's active call; other numbers are inactive results; ? = inconclusive; nt = no result given. An excerpt weighted towards active compounds, which were near 3% of everything screened.

SMILES	EBV LMP1 NFkB	HIF-2a inh	CF NFkB inh	MITF TRPM1 inh	Peg3 prom inh-1	KKLEB cytotox	Peg3 prom inh-2
CN1CCN(c2ccc(-c3cccc(NC(=O)COc4ccc(Cl)cc4Cl)c3)nn2)CC1	-18	-67	10	-21	54*	-58*	16
CCn1cc(C(=O)NCc2cccc(F)c2)c(=O)c2cc(F)c(N3CCN(C(=O)c4ccco4)CC3)cc21	13	18	4	32	55*	-1	nt
Cc1nc([N+](=O)[O-])c(SCC(N)=O)n1Cc1ccccc1	-3	13	4	6	7	7	nt
CCNc1nc(N)nc(-c2cc(Cl)ccc2O)n1	-40	-185	88*	-34	101*	-49	-23
CCOC(=O)c1ccc2c(c1)n(CC)c(/C=C/N(C)c1ccccc1)[n+]2CC	7	8	13	?	32	3	nt
COc1ccccc1N(CC(=O)N/N=C/c1c(O)ccc2ccccc12)S(C)(=O)=O	14	22	1	48	50*	-2	70*
COCCNC(=O)C1(C)CCCN(Cc2cc3ccccc3o2)C1 (configuration not stated)	nt	15	4	nt	4	-11	nt
CCN1CCN(c2ncc(C(=O)Nc3cc(Cl)ccc3OC)c3ccccc23)CC1	-72	5	19	2	61*	-5	57*
COc1cc(OC)cc(-c2sc3ccc(OC)cc3c2C#CC2(N)CCCCC2)c1	-2	0	33	-4	95*	-29	nt
O=c1oc2ccccc2cc1-c1cn2ccccc2n1	68*	66*	27	81*	79*	-78*	65*
CCOC(=O)c1ccc(NC(=O)c2nc[nH]c2C(=O)NCCCNC(=O)c2[nH]cnc2C(=O)Nc2ccc(C(=O)OCC)cc2)cc1	1	8	-1	-6	13	3	nt
O=C(C[C@H]1C[C@H](C(=O)N2CCCCC2)[C@@]2(CCc3ccccc3)c3[nH]c4ccc(Cl)cc4c3CCN2C1=O)NCCN1CCOCC1	-3	10	19	-3	80*	-10	-2
Cc1cc2cc(C)c3nnc(SCC(=O)Nc4ccc(S(=O)(=O)N5CCCCC5)cc4)n3c2cc1C	-13	23	6	-6	69*	-18	5
O=C(Nc1ccc(F)cc1)c1nn(-c2ccccc2)c(=O)cc1Cl	7	39	8	-7	99*	-8	nt
COC(=O)C[C@@H]1CC[C@H](NC(=O)Nc2ccc(F)cc2)[C@@H](CO)O1	nt	6	nt	nt	nt	nt	nt
Cc1ccc(S(=O)(=O)N2C[C@H]3C(=O)C[C@@H](c4ccccc4C)N(S(=O)(=O)c4ccc(C)cc4)[C@H]3C[C@H]2c2ccccc2)cc1	nt	21	17	nt	8	13	nt
CN(C)S(=O)(=O)c1ccc(-c2csc(N/N=C/c3ccc(O)cc3)n2)cc1	-35	23	82*	72*	96*	-9	98*
COc1cccc(-c2cnc(C(O)c3cccc(F)c3)[nH]2)c1 (configuration not stated)	nt	-110	-5	nt	-44	-1	nt
CC(C)OCCc1cccc[n+]1[O-]	nt	-10	2	nt	0	-7	nt
CCN(c1ccccc1)S(=O)(=O)c1cc(NC(=O)Nc2ccccc2C#N)ccc1Cl	3	26	7	-8	33	-6	nt
CCc1ccc(OCCNc2cc(N3CCNC(C)C3)ccc2[N+](=O)[O-])cc1 (configuration not stated)	5	-4	28	79*	100*	-36	100*
CCOc1cccc(-c2c(C(=O)N/N=C(\C)c3ccccn3)nnn2-c2nonc2N)c1	65*	15	29	61*	74*	-15	64*
Cc1c(C(=O)NCc2ccc(C(C)C)cc2)sc(=O)n1Cc1ccc(S(=O)(=O)N(C)C)cc1	nt	-4	14	nt	11	-11	nt
COc1ccc(C(=O)/C(C#N)=N/Nc2cccc([N+](=O)[O-])c2)cc1	15	-67	54*	12	29	-47	nt
Cc1cccc2sc(N(CCCN(C)C)C(=O)c3ccc(S(=O)(=O)N4CCc5ccccc5C4)cc3)nc12	-26	14	33	44	30	-25	nt
SMILES	EBV LMP1 NFkB	HIF-2a inh	CF NFkB inh	MITF TRPM1 inh	Peg3 prom inh-1	KKLEB cytotox	Peg3 prom inh-2
COc1cc2c(cc1NC(=O)c1cc(-c3ccncc3)nc3ccccc13)oc1ccccc12	4	2	4	-8	25	-12	nt
NC(=O)CC(NC(=O)Cc1cccc2ccccc12)c1ccc(NCCOc2ccccc2)c([N+](=O)[O-])c1 (configuration not stated)	-7	11	-15	-16	54*	-19	27
O=C(OCc1ccccc1)c1ccc(NCc2cc(O)ccc2O)cc1	-36	78*	81*	81*	92*	-56*	nt
COc1cc2nc(SCC(=O)NCc3ccco3)n(Cc3ccc(Cl)cc3)c(=O)c2cc1OC	12	20	42	62*	51*	5	12
COc1ccc(S(=O)(=O)N2CCCC2CNC(=O)C(=O)Nc2ccc(C)cc2)cc1 (configuration not stated)	-1	-4	1	-2	-1	6	nt
COc1ccc2sc3cccc(NCCN(C)C)c3c(=O)c2c1	nt	-100	-13	nt	97*	-27	66*
Cc1[nH][nH]c(=O)c1C(c1c(C)[nH][nH]c1=O)c1cn(Cc2ccc(F)cc2)c2ccccc12	0	11	15	22	64*	-14	nt
CCc1c(C)c2ccc(OCC(=O)OC)cc2oc1=O	-6	14	-4	8	3	4	nt
O=C(Nc1nc2cc3c(cc2s1)OCCO3)c1ccco1	68*	71*	-1	?	66*	-37	62*
CC(=O)c1cccc(NC(=O)CSc2nc3ccccc3c(=O)n2CCCN2CCOCC2)c1	0	5	-12	1	-15	-4	nt
CC(C)(C)OC(=O)NCc1ccc(CNC(=O)c2nc[nH]c2C(=O)N2CCN(C(=O)OC(C)(C)C)CC2)cc1	-4	9	-3	21	51*	-11	28
COc1cc(/C=C2\SC(=S)N(CCC(=O)NC3CCCC3)C2=O)cc(OC)c1OC	9	7	6	29	38	-6	nt
Cc1nn(-c2ccccc2)c(N2CCCC2)c1/C=N/NC(=O)c1cc2ccccc2cc1O	5	10	17	-1	32	-11	nt
CC(/C=N\Nc1nnc2c(n1)[nH]c1c(C)cccc12)=C\c1ccco1	-97	-98	19	21	65*	-36	14
COc1ccccc1-c1csc(C(O)c2ccccc2)n1 (configuration not stated)	nt	-65	10	nt	-56	-13	nt
COC(=O)c1ccccc1-c1ccc(/C=N/Nc2nc(N3CCCC3)nc(N3CCCC3)n2)o1	7	14	-13	6	52*	6	56*
COc1cc(CNC(C)(C)CO)ccc1OCC(=O)NC(C)(C)C	-1	14	-35	6	11	26	nt
